Data as given in the supplement of paper PMC7801607.

Experiments:
CHO = assay: % viability of CHO cells (MTT); higher = less toxic; conditions: 48 h
How it was run: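 CHO cells were seeded at 10^6 cells/well in 200 µL and left overnight to attach. The medium was then replaced with fresh medium containing compound at 2 or 20 µM for 48 h. Survival was read colorimetrically with the tetrazolium (MTT) assay. Percent viability was expressed relative to untreated cells.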

HepG2-A16-CD81 = assay: % inhibition of HepG2 viability (CellTiter-Glo); higher = more toxic; conditions: 5 µM
[1] = tested on: Plasmodium falciparum NF54 stage IV/V gametocytes; assay: % inhibition of gametocyte viability (PrestoBlue); higher = more inhibition; conditions: 48 h
How it was run: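 Stage IV/V NF54 gametocytes (2% gametocytaemia, 5% haematocrit, 100 µL/well) were exposed to compound at 1 or 5 µM. Incubation was 48 h at 37 °C, stationary and hypoxic, followed by 10 µL PrestoBlue for 2 h. Fluorescence at 612 nm was read on 70 µL of transferred supernatant. Percent inhibition of gametocyte viability was normalised to DMSO and kill controls from a single run.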

[2] = tested on: Plasmodium falciparum NF54 asexual blood stage; assay: % inhibition of asexual blood stage proliferation (pLDH); higher = more inhibition; conditions: 72 h
How it was run: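 Plasmodium falciparum NF54 ring-stage cultures (1% haematocrit, 2% parasitaemia) were exposed to compound at 2 or 20 µM in 96-well plates. Incubation was 72 h at 37 °C under 4% CO2, 3% O2 and 93% N2. Survival was read colorimetrically at 620 nm with the parasite lactate dehydrogenase assay. Percent inhibition of asexual proliferation was normalised to DMSO and kill controls, and the screen was run on two separate occasions.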

[3] = tested on: Plasmodium falciparum NF54 stage IV/V gametocytes; assay: % inhibition of gametocyte viability (ATP bioluminescence); higher = more inhibition; conditions: 24 h
How it was run: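 In 96-well plates, compound at 1 or 5 µM was added to 30,000 density-gradient-enriched stage IV/V NF54 gametocytes per well and incubated for 24 h at 37 °C. ATP readout used the Promega BacTiter Glo bioluminescence system. Percent inhibition of gametocyte viability comes from a single run, normalised to control wells.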

[4] = tested on: Plasmodium falciparum NF54 stage IV/V gametocytes; assay: % inhibition of gametocyte viability (luciferase reporter); higher = more inhibition; conditions: 48 h
How it was run: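 Percent inhibition came from luminescence and was normalised to controls in a single run. Gametocytes (stage IV/V, NF54-Pfs16-GFP-Luc line, 2% gametocytaemia, 2% haematocrit) were treated with compound at 1 or 5 µM and incubated for 48 h at 37 °C without agitation under hypoxia. Readings used 30 µL lysate with 30 µL Promega luciferin substrate on a GloMax-Multi+ reader, integrating for 10 s.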

[5] = tested on: Plasmodium berghei ANKA liver stage in HepG2-A16-CD81; assay: % inhibition of liver stage parasite viability (luciferase); higher = more inhibition; conditions: 5 µM; 48 h
Protocol: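 Single-concentration screen of the MMV Pandemic Response Box. P. falciparum NF54 asexual blood stages: pLDH assay, 72 h at 37 °C, 2 and 20 µM, n=2. Stage IV/V gametocytes (NF54): luciferase reporter (NF54-Pfs16-GFP-Luc, 48 h), ATP bioluminescence (24 h) and PrestoBlue (48 h) at 1 and 5 µM, n=1. P. berghei liver stage (luciferase in HepG2-A16-CD81, 48 h post infection) at 5 µM, n=4. All normalised to DMSO and kill controls as % inhibition.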
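Wherever % inhibition of HepG2 viability (CellTiter-Glo) is given: HepG2-A16-CD81 hepatoma cells plated as in the liver-stage assay but without sporozoites, with DMSO wells as negative and 25 µM puromycin as positive control.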

Structure (SMILES)	% viability of CHO cells (CHO; 2 µM) [%]	% viability of CHO cells (CHO; 20 µM) [%]	% inhibition of HepG2 viability (HepG2-A16-CD81) [%]	% inhibition of gametocyte viability ([1]; 1 µM) [%]	% inhibition of gametocyte viability ([1]; 5 µM) [%]	% inhibition of asexual blood stage proliferation ([2]; 2 µM) [%]	% inhibition of asexual blood stage proliferation ([2]; 20 µM) [%]	% inhibition of gametocyte viability ([3]; 1 µM) [%]	% inhibition of gametocyte viability ([3]; 5 µM) [%]	% inhibition of gametocyte viability ([4]; 1 µM) [%]	% inhibition of gametocyte viability ([4]; 5 µM) [%]	% inhibition of liver stage parasite viability [5] [%]
CCNC(=O)Nc1cn2c(-c3ncc(CC)cn3)cc(-c3cccnc3)cc2n1	91.8	58.4	0.015	19.9	36.7	46	88.1	7.29	24.5	1.08	6.06	4.97
C[C@H](NC(CC(=O)c1ccccc1C(F)(F)F)C(=O)O)c1ccccc1 (some centres undefined)	119	58.9	0.323	20.3	77.3	34.4	108	11.3	35.8	< 0	56.4	36.5
COc1ccc(NS(=O)(=O)c2ccc(Cl)s2)cn1	98	100	6.74	< 0	6.82	22.6	48.5	< 0	< 0	4.39	< 0	-1.42
CC(C)(C)c1cc(C(=O)/C(C#N)=N/Nc2cccc(Cl)c2)no1	113	97.4	44.1	< 0	< 0	-1.08	24.2	< 0	< 0	< 0	< 0	51.5
COc1ccc2c(c1)cc(CNC(=O)c1cc3ccccc3o1)n2CC(=O)O	90.6	111	3.58	< 0	26	-3.06	7.62	1.71	< 0	< 0	< 0	24.3
O=C(Nc1cccc(C2=NCCN2)c1)c1ccc(-c2ccc(C(=O)Nc3cccc(C4=NCCN4)c3)cc2)cc1	90.2	96.3	14.5	31.3	62.4	54	41.2	7.89	38	< 0	59.1	15.4
O=C(O)[C@H]1C2CCC(CC2)[C@@H]1Nc1nc(-c2c[nH]c3ncc(F)cc23)ncc1F	91.6	97.8	-9.1	< 0	< 0	11.9	55.2	0.663	2.93	< 0	< 0	34
CC(C)(C)c1ccc(OCCn2nc(C(=O)O)c3ccccc3c2=O)cc1	100	104	1.37	< 0	< 0	4.78	19.9	< 0	< 0	< 0	< 0	3.4
CC(C)(C)NC(=O)[C@@H]1C[C@@H]2CCCC[C@@H]2CN1C[C@@H](O)[C@H](Cc1ccccc1)NC(=O)[C@H](CC(N)=O)NC(=O)c1ccc2ccccc2n1	89	114	10.9	< 0	19.6	40	58.3	< 0	< 0	< 0	< 0	26.6
COc1ccc2c(c1OC)C(=O)OC2C1c2c(cc3c(c2OC)OCO3)CCN1C (centres undefined)	102	-0.468	3.76	< 0	5.61	42.6	68.3	< 0	< 0	2.79	9.42	19
CC(C)(C)c1ccc(Oc2ccc(N)cc2)cc1	130	58.8	-4.14	< 0	67	-4.84	55.8	< 0	< 0	66.9	89.3	54.4
CN(C)c1[nH]c(=O)ncc1F	111	104	11.9	< 0	< 0	-4.48	8.8	2.44	< 0	< 0	< 0	26.1
Cc1ncc([N+](=O)[O-])n1CC(C)O (centres undefined)	92.2	87.1	7.14	7.95	28.2	42.5	65.1	4.81	< 0	8.84	10	–
CCc1oc2ccccc2c1C(=O)c1ccc(O)cc1	152	112	9.97	< 0	17.5	29.1	6.67	< 0	< 0	< 0	9.06	39.9
O=S(=O)(Nc1cccc2cccnc12)c1ccccc1	85	121	5.35	4.79	< 0	8.89	70	< 0	< 0	< 0	< 0	0.562
CC(C)n1cnc2c(NCc3ccccc3)nc(NCc3ccccc3)nc21	104	58.3	7.56	< 0	< 0	45.5	60.5	< 0	< 0	< 0	< 0	17.1
CN(C)CCCOc1ccc(-c2ccc3ncc4c(c3c2)n(C2CCOCC2)c(=O)n4C)cn1	99.8	75.9	4	61.8	91.9	68.1	57.1	18.7	33.7	78.1	92	64.6
CCc1c(OCC2CCC2)c2cc(F)ccc2[nH]c1=O	78.6	52.7	-2.38	14.3	2.83	26.9	36	7.14	< 0	< 0	< 0	12.7
O=C(NCc1ccccc1Cl)c1cnc2ccccc2n1	106	124	5.29	< 0	< 0	6.58	48.8	< 0	< 0	< 0	< 0	12.6
NNC(=O)c1ccncc1	94.3	96.5	8.54	< 0	4.24	40.1	71.2	< 0	< 0	17.1	< 0	22.9
